PubChem BioAssay (NCATS)
Results filed as inconclusive are left out. Entries that show only a call come without a potency. Activity calls are given as the source filed them. Calls follow the shape of the dose curve; as a rule, active = well fitted inhibition curve with a large enough effect; inconclusive = small, poorly fitted or top-dose-only effect; inactive = flat fitted curve, though single readings scatter.

What was measured:
Test in all cases: qHTS profiling for inhibitors of Plasmodium falciparum proliferation (AID 504749); also: nearly all actives have a fitted effect of over 60% in size
Settings in all cases: P. falciparum in erythrocytes, SYBR Green DNA, 72 h; series mostly up to 28.7 µM
[1] = test system: DIV14
Method in brief: (§1)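 Quantitative HTS: compounds pinned into medium, infected erythrocytes added (0.3% parasitemia, 2.5% hematocrit), 72 h culture at 37 C under 5% CO2. Saponin/Triton lysis with SYBR Green I, overnight RT, then fluorescence read.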

[2] = test system: DIV17
Method in brief: as §1

[3] = test system: DIV30
Method in brief: as §1

[4] = test system: Dd2
Method in brief: as §1

[5] = test system: ECU
Method in brief: as §1

[6] = test system: FAB9
Method in brief: as §1

[7] = test system: GB4
Method in brief: as §1

[8] = test system: HB3
Method in brief: as §1

[9] = test system: ICS
Method in brief: as §1

[10] = test system: JCK
Method in brief: as §1
Potency is read from the fitted curve at half-maximal effect.

Row | Compound | Potency [1] | Potency [2] | Potency [3] | Potency [4] | Potency [5] | Potency [6] | Potency [7] | Potency [8] | Potency [9] | Potency [10]
1 | Cc1cccc(Nc2ccncc2S(=O)(=O)NC(=O)NC(C)C)c1 | inactive | inactive | inactive | inactive | inactive | inactive | inactive | inactive | inactive | inactive
2 | CN(C)c1ccc(C(=C2C=CC(=[N+](C)C)C=C2)c2ccc(N(C)C)cc2)cc1 | 478 nM (active) | 601 nM (active) | 478 nM (active) | 158 nM (active) | 355 nM (active) | 355 nM (active) | 239 nM (active) | 631 nM (active) | 251 nM (active) | 631 nM (active)
3 | Cc1cccc(N(C)C(=S)Oc2ccc3ccccc3c2)c1 | inactive | inactive | inactive | inactive | inactive | inactive | inactive | inactive | inactive | inactive
4 | C[C@]12C=CC(=O)C=C1CC[C@@H]1[C@@H]2C(=O)C[C@@]2(C)[C@H]1CC[C@]2(O)C(=O)CO | inactive | inactive | inactive | inactive | inactive | inactive | inactive | inactive | inactive | inactive
5 | CC(C)NCC(O)c1ccc(NS(C)(=O)=O)cc1 (stereo not drawn) | inactive | inactive | inactive | inactive | inactive | inactive | inactive | inactive | inactive | inactive
6 | CN(C)CCc1c[nH]c2ccc(CS(=O)(=O)N3CCCC3)cc12 | inactive | inactive | inactive | inactive | inactive | inactive | inactive | inactive | inactive | inactive
7 | COc1nc(N)nc2c1ncn2[C@@H]1O[C@H](CO)[C@@H](O)[C@@H]1O | inactive | inactive | inactive | inactive | inactive | inactive | inactive | inactive | inactive | inactive
8 | Nc1nc(N)c2nc(CNc3ccc(C(=O)NC(CCC(=O)O)C(=O)O)cc3)cnc2n1 (stereo not drawn) | inactive | inactive | inactive | inactive | inactive | inactive | inactive | inactive | inactive | inactive
9 | C[C@@H](NCCCc1cccc(C(F)(F)F)c1)c1cccc2ccccc12 | 6010 nM (active) | 5360 nM (active) | 7570 nM (active) | 5010 nM (active) | 3160 nM (active) | inactive | 12000 nM (active) | 12600 nM (active) | 1780 nM (active) | 
10 | CCCc1cc(C(N)=S)ccn1 | inactive | inactive | inactive | inactive | inactive | inactive | inactive | inactive | inactive | inactive
11 | CN1CCN(c2c(F)cc3c(=O)c(C(=O)O)cn4c3c2OCN4C)CC1 | inactive | inactive | inactive | inactive | inactive | inactive | inactive | inactive | inactive | inactive
12 | COC(=O)Nc1nc2ccc(Sc3ccccc3)cc2[nH]1 | inactive | inactive | inactive | inactive | inactive | inactive | inactive | inactive | inactive | inactive
13 | CN(CCOc1ccc(CC2SC(=O)NC2=O)cc1)c1ccccn1 (stereo not drawn) | inactive | inactive | inactive | inactive | inactive | inactive | inactive | inactive | inactive | inactive
14 | CCN(C)C(=O)Oc1cccc([C@H](C)N(C)C)c1 | inactive | inactive | inactive | inactive | inactive | inactive | inactive | inactive | inactive | inactive
15 | O=c1cc(O)c(Cl)c[nH]1 | inactive | inactive | inactive | inactive | inactive | inactive | inactive | inactive | inactive | inactive
16 | Nc1nc(N)nc(-c2cc(Cl)ccc2Cl)n1 | inactive | inactive | inactive | inactive | inactive | inactive | inactive | inactive | inactive | inactive
17 | C#CCN[C@@H]1CCc2ccccc21 | inactive | inactive | inactive | inactive | inactive | inactive | inactive | inactive | inactive | inactive
18 | Nc1[nH]c(=O)ncc1F | inactive | inactive | inactive | inactive | inactive | inactive | inactive | inactive | inactive | inactive
19 | CCCN[C@H]1CCc2nc(N)sc2C1 | inactive | inactive | inactive | inactive | inactive | inactive | inactive | inactive | inactive | inactive
20 | COc1cc(NCc2ccc3nc(N)nc(N)c3c2C)cc(OC)c1OC | 169 nM (active) | 239 nM (active) | 4780 nM (active) | 631 nM (active) | 5 nM (active) | 4.5 nM (active) | 1.5 nM (active) | 31.6 nM (active) | 794 nM (active) | 7080 nM (active)

Row | Compound | Potency [1] | Potency [2] | Potency [3] | Potency [4] | Potency [5] | Potency [6] | Potency [7] | Potency [8] | Potency [9] | Potency [10]
21 | CCc1c2c(nc3ccc(OC(=O)N4CCC(N5CCCCC5)CC4)cc13)-c1cc3c(c(=O)n1C2)COC(=O)[C@]3(O)CC | inactive | inactive | inactive | inactive | inactive | inactive | inactive | inactive | inactive | inactive
22 | COc1cc([C@@H]2c3cc4c(cc3[C@H](O)[C@H]3COC(=O)[C@H]23)OCO4)cc(OC)c1OC | 2130 nM (active) | 1690 nM (active) | 6750 nM (active) | 2240 nM (active) | 3550 nM (active) | 6310 nM (active) | 3380 nM (active) | 1780 nM (active) | 891 nM (active) | 
23 | COc1ncnc(NS(=O)(=O)c2ccc(N)cc2)c1OC | inactive | inactive | inactive | inactive | inactive | inactive | inactive | inactive | inactive | inactive
24 | Cc1ncc([N+](=O)[O-])n1CCO | inactive | inactive | inactive | inactive | inactive | inactive | inactive | inactive | inactive | inactive
25 | O=C(O)c1cc(=O)[nH]c(=O)[nH]1 | inactive | inactive | inactive | inactive | inactive | inactive | inactive | inactive | inactive | inactive
26 | Cc1noc(NS(=O)(=O)c2ccc(N)cc2)c1C | inactive | inactive | inactive | inactive | inactive | inactive | inactive | inactive | inactive | inactive
27 | NC(N)=NC(N)=NCCc1ccccc1 | inactive | inactive | inactive | inactive | inactive | inactive | inactive | inactive | inactive | inactive
28 | CC(C)(C#N)c1cc(Cn2cncn2)cc(C(C)(C)C#N)c1 | inactive | inactive | inactive | inactive | inactive | inactive | inactive | inactive | inactive | inactive
29 | CNS(=O)(=O)Cc1ccc2[nH]cc(CCN(C)C)c2c1 | inactive | inactive | inactive | inactive | inactive | inactive | inactive | inactive | inactive | inactive
30 | CC1=NN(c2ccccc2)C(=O)C1 | inactive | inactive | inactive | inactive | inactive | inactive | inactive | inactive |  | inactive
31 | CCn1cc(C(=O)O)c(=O)c2cc(F)c(N3CCN(C)CC3)cc21 | inactive | inactive | inactive | 12600 nM (active) |  | inactive | inactive | inactive |  | inactive
32 | N[C@@H](Cc1ccc(O)c(O)c1)C(=O)O | inactive | inactive | inactive |  |  |  | inactive |  |  | 
33 | COc1ccc(C(=O)CC(=O)c2ccc(C(C)(C)C)cc2)cc1 | inactive | inactive | inactive |  | inactive | inactive | inactive |  |  | inactive
34 | COc1cc(NS(=O)(=O)c2ccc(N)cc2)nc(OC)n1 | inactive | inactive | inactive | inactive | inactive | inactive | inactive | inactive |  | inactive
35 | COc1cnc(NS(=O)(=O)c2ccc(N)cc2)nc1 | inactive | inactive | inactive | inactive | inactive | inactive | inactive | inactive | inactive | inactive
36 | CCn1cc(C(=O)O)c(=O)c2cc(F)c(N3CCNCC3)cc21 | inactive | inactive | inactive |  | inactive | inactive |  | inactive |  | inactive
37 | CCn1cc(C(=O)O)c(=O)c2cc(F)c(N3CCNCC3)nc21 | inactive | inactive | inactive |  | inactive | inactive | inactive | inactive |  | inactive
38 | CNC(=O)c1cc(Oc2ccc(NC(=O)Nc3ccc(Cl)c(C(F)(F)F)c3)cc2)ccn1 | 2690 nM (active) | 3010 nM (active) | 1070 nM (active) |  | 8910 nM (active) | inactive | 13500 nM (active) | 11200 nM (active) | 1120 nM (active) | 
39 | CCc1cc(C(N)=S)ccn1 | inactive | inactive | inactive | inactive | inactive | inactive | inactive | inactive | inactive | inactive
40 | Cc1ccnc2c1NC(=O)c1cccnc1N2C1CC1 | inactive | inactive | inactive | inactive | inactive | inactive | inactive | inactive | inactive | inactive
